PubChem BioAssay (NCI)
Where “and” joins values, the source holds several entries; their conditions need not be identical. Identical values can stand only once. About 79,000 compounds went through this panel and 15% of them were active in at least one assay; those are over-represented in the sample as a whole. Calls of active or inactive are those of the source. Rule as the data show it: active = growth inhibition above about 70%; inactive = the rest.

Assay: NCI Yeast Anticancer Drug Screen. Data for the bub3 strain (AID 167)
Details: S. cerevisiae bub3 mutant strain, at 50.0 µM (retest, dose inferred, filed as 5.0), hits give high values
Summary of the method: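 Growth of a checkpoint-deficient yeast mutant is measured after compound exposure. Values represent inhibition relative to vehicle.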
With `COC(COC(N)=O)C1=C(N2CC2)C(=O)C(C)=C(N2CC2)C1=O` (stereo not drawn) the growth inhibition was 99% (active).
In the case of `Cc1nc(Cl)c(CBr)c(Cl)n1`, the growth inhibition is reported as 100% (active).
In the case of `C[n+]1[se]nc2cc(C(=O)c3ccccc3)ccc21` (tested in a mixture with another compound), the growth inhibition is reported as 99% (active).
For `O=C(O)c1ccccc1.[Ag]`, the growth inhibition was 98% (active) and 99% (active).
In the case of `CC(=O)[O-].O=C([CH-]C(=O)c1ccccc1)c1ccccc1.O=C([CH-]C(=O)c1ccccc1)c1ccccc1.[Sm+3]`, the growth inhibition is reported as 52% (inactive).
With `CC(C)(Br)C(=O)C(Br)Br` the growth inhibition was 99% (active).
For `C=C[C@H]1CN2CC[C@H]1C[C@@H]2[C@@H](O)c1ccnc2ccccc12`, the growth inhibition was -1% (inactive).
With `[C-]#[O+].[C-]#[O+].[Ir].[O-]c1ccc2ccccc2c1N=Nc1ccccc1` the growth inhibition was -20% (inactive).
For `O=C(Nc1ccccc1)OC(C[N+](=O)[O-])C(Cl)(Cl)Cl` (stereo not drawn), the growth inhibition was 100% (active).
With `O=c1c2ccccc2[se]n1-c1cccnc1` the growth inhibition was 38% (inactive).
With `[Pt].c1ccc(P(CCP(c2ccccc2)c2ccccc2)CCP(c2ccccc2)c2ccccc2)cc1` the growth inhibition was 91% (active).
For `CC12CCC(C1)C(C)(C)C2OC(=O)c1ccccc1N` (stereo not drawn), the growth inhibition was 80% (active).
With `CC(=O)[O][Hg][c]1cc2c(cc1O)Cc1cc([N+](=O)[O-])ccc1-2` the growth inhibition was 98% (active).
With `OC1(c2ccccc2)CC2CCC(C1)N2CCCC(O)(c1ccccc1)c1ccccc1` (stereo not drawn) the growth inhibition was 67% (inactive).
In the case of `ClC1=C(Cl)C(Cl)(Cl)SS1`, the growth inhibition is reported as 99% (active).
For `COC(=O)C(F)C(Br)C(=O)OC` (stereo not drawn), the growth inhibition was -21% (inactive).
With `c1ccc2c(NCCCCCCNc3c4ccccc4nc4ccccc34)c3ccccc3nc2c1` the growth inhibition was 88% (active).
With `c1ccc2c(NCCCCCCCCNc3c4ccccc4nc4ccccc34)c3ccccc3nc2c1` the growth inhibition was 49% (inactive).
With `CN(Cc1ccccc1)CC(O)c1ccc(Cl)cc1` (stereo not drawn) the growth inhibition was 41% (inactive).
With `Br[C](Br)(Br)[Hg][c]1ccccc1` the growth inhibition was 99% (active).
In the case of `Cc1cc(N=Nc2ccccc2C)ccc1N`, the growth inhibition is reported as 97% (active) and 99% (active).
With `C/C(=N\N=C(/[Se])N1CC2CCC(CC2)C1)c1ccccn1` the growth inhibition was 81% (active).
In the case of `CCCCCCCCCC[Se]C#N`, the growth inhibition is reported as 99% (active).
With `CNCC(O)c1ccc(O)c(O)c1.[Pt].c1ccc([PH+](c2ccccc2)c2ccccc2)cc1.c1ccc([PH+](c2ccccc2)c2ccccc2)cc1` the growth inhibition was 99% (active).
In the case of `CCN(CC)CC.CCOc1ccc(NC(=O)N=C=[N-])cc1.[CH-]1CCCCC1.[CH-]1CCCCC1.[CH-]1CCCCC1.[Cl-].[Sn+4]`, the growth inhibition is reported as 99% (active).
With `Cc1cc(N(C)C)c2ccccc2[n+]1CCCCCCCCCC[n+]1c(C)cc(N(C)C)c2ccccc21` the growth inhibition was 98% (active).
With `CCC[CH2][Sn]1([CH2]CCC)[O]CC(CN2CCCC2)[O]1` (stereo not drawn) the growth inhibition was 97% (active).
In the case of `N#Cc1ccc([Se]c2ccccc2)cc1`, the growth inhibition is reported as 84% (active).
For `O=c1ssc(Cl)c1Cl`, the growth inhibition was 100% (active).
With `Nc1nc(N)c(-c2ccc(Cl)c(Cl)c2)c(CP(Cl)(Cl)(Cl)Br)n1` the growth inhibition was 78% (active).
With `Cc1ccc(P(c2ccc(C)cc2)c2ccc(C)cc2)cc1` the growth inhibition was 88% (active).
For `O=C(O)c1ccccc1[Se][Se]c1ccccc1C(=O)O`, the growth inhibition was 70% (active).
For `CC1CC(C)CC(C)C(O)/C(C#N)=C/C=C/CC(C2CCCC2C(=O)O)OC(=O)CC(O)C(C)C1` (stereo not drawn), the growth inhibition was -7% (inactive).
With `CCC[CH2][Pb]([Cl])([CH2]CCC)[CH2]CCC` the growth inhibition was 98% (active).
For `CNC(Cc1ccccc1)c1ccc(OC)c(OC)c1` (stereo not drawn), the growth inhibition was 28% (inactive).
With `CC1C(=O)OCC1(C)O` (stereo not drawn) the growth inhibition was 2% (inactive).
With `O=C(Nc1ccccc1)c1cc([N+](=O)[O-])ccc1O` the growth inhibition was 96% (active).
With `N=P(c1ccccc1)(c1ccccc1)c1ccccc1` (tested in a mixture with another compound) the growth inhibition was 29% (inactive).
